# PubChem BioAssay (NCI)
# About 79,000 compounds went through this panel and 15% of them were active in at least one assay; those are over-represented in the sample as a whole. Unmarked numbers belong to inactive results. Active and inactive are the calls of the source. Cut-off read from the data, not from the text of the source: active = growth inhibition above about 70%; inactive = the rest.
# Columns and labels:
# [1] = NCI Yeast Anticancer Drug Screen. Data for the rad52 strain (AID 147);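 note: 0% = growth of vehicle-treated control cultures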; settings: S. cerevisiae rad52 mutant growth inhibition, stronger effect = higher value
# Procedure, shortened: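 Genetically altered yeast (DNA damage repair defect) treated with compound; inhibition calculated relative to vehicle.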
# [2] = NCI Yeast Anticancer Drug Screen. Data for the wt1 strain (AID 149);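 note: 0% = growth of vehicle-treated wt1 cultures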; settings: S. cerevisiae wt1 strain (SPY 50644) growth inhibition, stronger effect = higher value
# Procedure, shortened: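 Using yeast strain wt1, compound-induced growth inhibition was determined against vehicle-treated cultures.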
# [3] = NCI Yeast Anticancer Drug Screen. Data for the rad50EPP+ strain (AID 151);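 note: 0% = growth of vehicle-treated control cultures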; settings: S. cerevisiae rad50 mutant strain, stronger effect = higher value
# Procedure, shortened: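 Strain rad50EPP+; compound exposure; % growth inhibition vs vehicle.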
# [4] = NCI Yeast Anticancer Drug Screen. Data for the mgt1 strain (AID 153); settings: S. cerevisiae mgt1 mutant growth inhibition, stronger effect = higher value
# Procedure, shortened: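 Read-out: yeast growth inhibition vs vehicle control. Strain mgt1, drawn from a panel altered in DNA damage repair or cell cycle control.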
# [5] = NCI Yeast Anticancer Drug Screen. Data for the rad50 strain (AID 155);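 note: 0% = growth of vehicle-only cultures of the same strain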; settings: S. cerevisiae rad50 strain growth inhibition, stronger effect = higher value
# Procedure, shortened: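 Relative growth inhibition (compound vs vehicle) was measured in yeast with a defined repair-gene alteration.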
# [6] = NCI Yeast Anticancer Drug Screen. Data for the mec2-1 strain (AID 157); settings: S. cerevisiae mec2-1 strain, stronger effect = higher value
# Procedure, shortened: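 Cells of the genetically defined mec2-1 yeast strain are incubated with test compound. Inhibition of growth is calculated against vehicle-treated controls.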
# [7] = NCI Yeast Anticancer Drug Screen. Data for the rad14 strain (AID 159);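 note: 0% = growth of vehicle-treated control cultures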; settings: S. cerevisiae rad14 strain growth inhibition, stronger effect = higher value
# Procedure, shortened: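 Screen for anticancer potential: a yeast strain altered in DNA damage repair is grown with compound, and reduced growth is quantified against vehicle controls.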
# [8] = NCI Yeast Anticancer Drug Screen. Data for the sgs1 mgt1 strain (AID 161);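 note: 0% = growth of cultures given vehicle only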; settings: S. cerevisiae sgs1 mgt1 strain, stronger effect = higher value
# Procedure, shortened: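 Genetically altered yeast, compound exposure, growth inhibition relative to vehicle.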
# [9] = NCI Yeast Anticancer Drug Screen. Data for the CLN2oe strain (AID 163);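 note: 0% = growth of vehicle-only control cultures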; settings: S. cerevisiae CLN2oe strain, stronger effect = higher value
# Procedure, shortened: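 Strain altered in cell-cycle control, incubated with compound; growth compared to solvent-treated controls.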
# [10] = NCI Yeast Anticancer Drug Screen. Data for the cln2 rad14 strain (AID 165);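 note: 0% = growth equal to vehicle treated cultures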; settings: S. cerevisiae cln2 rad14 strain, stronger effect = higher value
# Procedure, shortened: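 The screen exposed genetically defined yeast (cln2 rad14) to test compounds and scored growth inhibition relative to vehicle-treated controls.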
# [11] = NCI Yeast Anticancer Drug Screen. Data for the bub3 strain (AID 167); settings: S. cerevisiae bub3 mutant strain, stronger effect = higher value
# Procedure, shortened: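 Screening used yeast with an engineered genetic alteration affecting cell cycle control. Compound-exposed cultures were compared with vehicle cultures, and reduced growth was taken as inhibition.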
# [12] = NCI Yeast Anticancer Drug Screen. Data for the wt2 strain (AID 169);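 note: 0% = growth of vehicle-treated yeast cultures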; settings: S. cerevisiae wt2 strain growth inhibition, stronger effect = higher value
# Procedure, shortened: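 Steps: yeast strain treated with compound; growth recorded; inhibition calculated relative to cultures given vehicle alone.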
# [13] = NCI Yeast Anticancer Drug Screen. Data for the mlh1 strain (AID 171);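 note: 0% = growth of vehicle-treated control cultures of the same strain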; settings: S. cerevisiae mlh1 strain growth inhibition, stronger effect = higher value
# Procedure, shortened: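 Yeast screen: mutant strain plus compound, growth scored against vehicle control wells.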
# [14] = NCI Yeast Anticancer Drug Screen. Data for the sgs1 strain (AID 173);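 note: 0% = growth of vehicle-only control cultures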; settings: S. cerevisiae sgs1 mutant, stronger effect = higher value
# Procedure, shortened: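 Inhibition of yeast growth served as the measure. The mutant strain was treated with each compound, and growth was normalised to cultures receiving vehicle alone.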
# [15] = NCI Yeast Anticancer Drug Screen. Data for the mlh1 rad18 strain (AID 175); settings: S. cerevisiae mlh1 rad18 strain growth inhibition, stronger effect = higher value
# Procedure, shortened: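 Compound-treated yeast growth, normalised to vehicle controls. Strain bears defined DNA repair mutations.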
# [16] = NCI Yeast Anticancer Drug Screen. Data for the rad18 strain (AID 177); settings: S. cerevisiae rad18 mutant growth inhibition, stronger effect = higher value
# Procedure, shortened: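 Inhibition values reflect reduced yeast growth compared with vehicle-treated controls, using a strain engineered with a DNA damage repair defect.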
# [17] = at 5.0 µM (retest, dose inferred, filed as 0.5)
# [18] = at 50.0 µM (retest, dose inferred, filed as 5.0)
structure (smiles),measurement,setting,value
c1ccc2nc3c(nc2c1)sc1ccccc13,growth inhibition,[1]; at 1.2 µM,13%
same,growth inhibition,[1]; at 3.7 µM,74% (active)
same,growth inhibition,[1]; at 11.0 µM,95% (active)
same,growth inhibition,[1]; at 33.0 µM,94% (active)
same,growth inhibition,[1]; at 100.0 µM,86% (active)
same,growth inhibition,[2]; at 1.2 µM,1%
same,growth inhibition,[2]; at 3.7 µM,4%
same,growth inhibition,[2]; at 11.0 µM,17%
same,growth inhibition,[2]; at 33.0 µM,27%
same,growth inhibition,[2]; at 100.0 µM,23%
same,growth inhibition,[3]; at 1.2 µM,41%
same,growth inhibition,[3]; at 3.7 µM,92% (active)
same,growth inhibition,[3]; at 11.0 µM,95% (active)
same,growth inhibition,[3]; at 33.0 µM,94% (active)
same,growth inhibition,[3]; at 100.0 µM,84% (active)
same,growth inhibition,[4]; at 1.2 µM,2%
same,growth inhibition,[4]; at 3.7 µM,2%
same,growth inhibition,[4]; at 11.0 µM,10%
same,growth inhibition,[4]; at 33.0 µM,20%
same,growth inhibition,[4]; at 100.0 µM,18%
same,growth inhibition,[5]; at 1.2 µM,13%
same,growth inhibition,[5]; at 3.7 µM,75% (active)
same,growth inhibition,[5]; [17],54%
same,growth inhibition,[5]; at 11.0 µM,92% (active)
same,growth inhibition,[5]; at 33.0 µM,91% (active)
same,growth inhibition,[5]; [18],78% (active)
same,growth inhibition,[5]; at 50.0 µM,92.8% (active)
same,growth inhibition,[5]; at 100.0 µM,82% (active)
same,growth inhibition,[6]; at 1.2 µM,4%
same,growth inhibition,[6]; at 3.7 µM,5%
same,growth inhibition,[6]; [17],-32%
same,growth inhibition,[6]; at 11.0 µM,41%
same,growth inhibition,[6]; at 33.0 µM,42%
same,growth inhibition,[6]; [18],8%
same,growth inhibition,[6]; at 50.0 µM,31.9%
same,growth inhibition,[6]; at 100.0 µM,36%
same,growth inhibition,[7]; at 1.2 µM,4%
same,growth inhibition,[7]; at 3.7 µM,21%
same,growth inhibition,[7]; at 11.0 µM,35%
same,growth inhibition,[7]; at 33.0 µM,39%
same,growth inhibition,[7]; at 100.0 µM,35%
same,growth inhibition,[8]; [17],-52%
same,growth inhibition,[8]; [18],-5%
same,growth inhibition,[8]; at 50.0 µM,11.2%
same,growth inhibition,[9]; at 1.2 µM,-2%
same,growth inhibition,[9]; at 3.7 µM,6%
same,growth inhibition,[9]; at 11.0 µM,28%
same,growth inhibition,[9]; at 33.0 µM,37%
same,growth inhibition,[9]; at 100.0 µM,34%
same,growth inhibition,[10]; [17],-29%
same,growth inhibition,[10]; [18],15%
same,growth inhibition,[10]; at 50.0 µM,36%
same,growth inhibition,[11]; at 1.2 µM,0%
same,growth inhibition,[11]; at 3.7 µM,11%
same,growth inhibition,[11]; [17],-40%
same,growth inhibition,[11]; at 11.0 µM,41%
same,growth inhibition,[11]; at 33.0 µM,47%
same,growth inhibition,[11]; [18],12%
same,growth inhibition,[11]; at 50.0 µM,32.8%
same,growth inhibition,[11]; at 100.0 µM,41%
same,growth inhibition,[12]; at 1.2 µM,-2%
same,growth inhibition,[12]; at 3.7 µM,1%
same,growth inhibition,[12]; at 11.0 µM,6%
same,growth inhibition,[12]; at 33.0 µM,13%
same,growth inhibition,[12]; at 100.0 µM,9%
same,growth inhibition,[13]; at 1.2 µM,4%
same,growth inhibition,[13]; at 3.7 µM,3%
same,growth inhibition,[13]; at 11.0 µM,19%
same,growth inhibition,[13]; at 33.0 µM,28%
same,growth inhibition,[13]; at 100.0 µM,23%
same,growth inhibition,[14]; at 1.2 µM,-2%
same,growth inhibition,[14]; at 3.7 µM,20%
same,growth inhibition,[14]; at 11.0 µM,43%
same,growth inhibition,[14]; at 33.0 µM,51%
same,growth inhibition,[14]; at 100.0 µM,37%
same,growth inhibition,[15]; [17],-71%
same,growth inhibition,[15]; [18],14%
same,growth inhibition,[15]; at 50.0 µM,61.9%
same,growth inhibition,[16]; at 1.2 µM,4%
same,growth inhibition,[16]; at 3.7 µM,21%
same,growth inhibition,[16]; at 11.0 µM,45%
same,growth inhibition,[16]; at 33.0 µM,52%
same,growth inhibition,[16]; at 100.0 µM,47%
Oc1ccc(C2(c3ccc(O)cc3)CCCC2)cc1,growth inhibition,[1]; at 1.2 µM,-31%
same,growth inhibition,[1]; at 3.7 µM,-23%
same,growth inhibition,[1]; at 11.0 µM,15%
same,growth inhibition,[1]; at 33.0 µM,98% (active)
same,growth inhibition,[1]; at 100.0 µM,98% (active)
same,growth inhibition,[2]; at 1.2 µM,-41%
same,growth inhibition,[2]; at 3.7 µM,-21%
same,growth inhibition,[2]; at 11.0 µM,10%
same,growth inhibition,[2]; at 33.0 µM,98% (active)
same,growth inhibition,[2]; at 100.0 µM,98% (active)
same,growth inhibition,[3]; at 1.2 µM,-40%
same,growth inhibition,[3]; at 3.7 µM,-50%
same,growth inhibition,[3]; at 11.0 µM,-44%
same,growth inhibition,[3]; at 33.0 µM,-50%
same,growth inhibition,[3]; at 100.0 µM,-4%
same,growth inhibition,[4]; at 1.2 µM,-23%
same,growth inhibition,[4]; at 3.7 µM,-6%
same,growth inhibition,[4]; at 11.0 µM,37%
same,growth inhibition,[4]; at 33.0 µM,97% (active)
same,growth inhibition,[4]; at 100.0 µM,98% (active)
same,growth inhibition,[5]; at 1.2 µM,3%
same,growth inhibition,[5]; at 3.7 µM,4%
same,growth inhibition,[5]; [17],16%
same,growth inhibition,[5]; at 11.0 µM,34%
same,growth inhibition,[5]; at 33.0 µM,98% (active)
same,growth inhibition,[5]; [18],99% (active)
same,growth inhibition,[5]; at 50.0 µM,90.5% (active)
same,growth inhibition,[5]; at 100.0 µM,98% (active)
same,growth inhibition,[6]; at 1.2 µM,-26%
same,growth inhibition,[6]; at 3.7 µM,-16%
same,growth inhibition,[6]; [17],8%
same,growth inhibition,[6]; at 11.0 µM,32%
same,growth inhibition,[6]; at 33.0 µM,98% (active)
same,growth inhibition,[6]; [18],99% (active)
same,growth inhibition,[6]; at 50.0 µM,93.2% (active)
same,growth inhibition,[6]; at 100.0 µM,98% (active)
same,growth inhibition,[7]; at 1.2 µM,1%
same,growth inhibition,[7]; at 3.7 µM,-16%
same,growth inhibition,[7]; at 11.0 µM,29%
same,growth inhibition,[7]; at 33.0 µM,98% (active)
same,growth inhibition,[7]; at 100.0 µM,98% (active)
same,growth inhibition,[8]; [17],9%
same,growth inhibition,[8]; [18],53%
same,growth inhibition,[8]; at 50.0 µM,92.1% (active)
same,growth inhibition,[9]; at 1.2 µM,-12%
same,growth inhibition,[9]; at 3.7 µM,16%
same,growth inhibition,[9]; at 11.0 µM,48%
same,growth inhibition,[9]; at 33.0 µM,99% (active)
same,growth inhibition,[9]; at 100.0 µM,98% (active)
same,growth inhibition,[10]; [17],44%
same,growth inhibition,[10]; [18],99% (active)
same,growth inhibition,[10]; at 50.0 µM,89.5% (active)
same,growth inhibition,[11]; at 1.2 µM,-24%
same,growth inhibition,[11]; at 3.7 µM,-22%
same,growth inhibition,[11]; [17],16%
same,growth inhibition,[11]; at 11.0 µM,27%
same,growth inhibition,[11]; at 33.0 µM,98% (active)
same,growth inhibition,[11]; [18],98% (active)
same,growth inhibition,[11]; at 50.0 µM,92.1% (active)
same,growth inhibition,[11]; at 100.0 µM,98% (active)
same,growth inhibition,[12]; at 1.2 µM,-54%
same,growth inhibition,[12]; at 3.7 µM,-30%
same,growth inhibition,[12]; at 11.0 µM,-18%
same,growth inhibition,[12]; at 33.0 µM,98% (active)
same,growth inhibition,[12]; at 100.0 µM,98% (active)
same,growth inhibition,[13]; at 1.2 µM,-33%
same,growth inhibition,[13]; at 3.7 µM,-26%
same,growth inhibition,[13]; at 11.0 µM,46%
same,growth inhibition,[13]; at 33.0 µM,98% (active)
same,growth inhibition,[13]; at 100.0 µM,98% (active)
same,growth inhibition,[14]; at 1.2 µM,-20%
same,growth inhibition,[14]; at 3.7 µM,-17%
same,growth inhibition,[14]; at 11.0 µM,11%
same,growth inhibition,[14]; at 33.0 µM,98% (active)
same,growth inhibition,[14]; at 100.0 µM,98% (active)
same,growth inhibition,[15]; [17],35%
same,growth inhibition,[15]; [18],99% (active)
same,growth inhibition,[15]; at 50.0 µM,90% (active)
same,growth inhibition,[16]; at 1.2 µM,-11%
same,growth inhibition,[16]; at 3.7 µM,7%
same,growth inhibition,[16]; at 11.0 µM,60%
same,growth inhibition,[16]; at 33.0 µM,98% (active)
same,growth inhibition,[16]; at 100.0 µM,98% (active)
